Assay outcomes as filed in PubChem.
This is a sample that favours compounds with a hit; in the whole collection about 1.2% have one here.
Avidin fluor: avidin bead compound fluorescence profile | Avidin beads, compound fluorescence 488/530 nm, flow cytometry; active compounds read high | actives 0.38% (n = 220,000) | fluorescence (KMESF) at 10 µM; in the data active means fluorescence above about 47
GSH bead fluor: GSH bead compound fluorescence profile; GSH beads flow cytometry, compound fluorescence 488/530 nm; active compounds read high; fluorescence (KMESF) at 10 µM; actives 0.25% (n = 190,000); in the data active means fluorescence above about 89;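 further: glutathione beads carrying GST-tagged Bcl family fusion proteins plus one bare bead set; values are compound well signal with DMSO vehicle wells as background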
RGS4-Gao reg: human RGS4-Galphao interaction regulation | P09471 | Multiplexed bead flow cytometry, RGS4-Galphao binding; actives lie on both sides | binding response (% of control), % at 10 µM | actives 0.33% (n = 220,000) | AID 1415; in the data active means binding response below about 49% or above about 150%; inactive means in between;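 further: fluorescent Galphao activated with aluminum fluoride binding bead-coupled RGS4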
Target sequence (P09471 whole entry, looked up): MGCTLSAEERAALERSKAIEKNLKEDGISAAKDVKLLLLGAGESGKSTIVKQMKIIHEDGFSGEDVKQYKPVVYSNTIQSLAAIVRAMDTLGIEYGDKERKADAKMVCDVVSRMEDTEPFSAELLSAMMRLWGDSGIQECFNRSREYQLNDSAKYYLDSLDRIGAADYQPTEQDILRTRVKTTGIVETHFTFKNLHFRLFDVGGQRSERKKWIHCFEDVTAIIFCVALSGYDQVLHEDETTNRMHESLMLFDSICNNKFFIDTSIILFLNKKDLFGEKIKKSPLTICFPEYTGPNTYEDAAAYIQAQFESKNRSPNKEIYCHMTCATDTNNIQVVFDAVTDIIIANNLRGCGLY
RGS16-Gao: regulators of human RGS16-Galphao interaction; bead-based flow cytometry RGS16-Galphao binding, fluorescence; actives lie on both sides; actives 0.38% (n = 220,000); AID 1441; O15492+P09471; binding response (% of control), % at 10 µM;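 further: Galphao activated by GDP with aluminum fluoride before binding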
RGS7-Gao reg: human RGS7-Galphao interaction regulation; AID 1439; P09471; binding response (% of control), % at 10 µM; actives 0.35% (n = 220,000); Multiplexed bead flow cytometry, RGS7-Galphao binding; actives lie on both sides; in the data active means binding response below about 49% or above about 150%; inconclusive means no clear call, values can overlap the other calls; inactive means in between;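 further: fluorescent Galphao held in activated GDP-AlF4 state binding bead-coupled RGS7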
RGS8-Gao reg: modulates binding of RGS8 to human Galphao | multiplexed bead flow cytometry; actives lie on both sides | response (percent of control binding), % at 10 µM | actives 0.34% (n = 220,000) | AID 1423; in the data active means response below about 60% or above about 140%; inactive means in between;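 further: Galphao activated as the GDP aluminium fluoride complex binding bead-coupled RGS8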
RGS-Gao: modulates binding between human RGS4 and Galphao; AID 1504; multiplexed bead flow cytometry, RGS–Galpha-o binding; shares compounds with RGS16-Gao; actives 99% (n = 1,600); RGS4–Galpha-o binding response, % at 10 µM;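 further: fluorescently labeled Galpha-o bound to GDP with aluminium fluoride binding biotinylated RGS beads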
Avidin counter: interferes with biotinylated probe binding to avidin beads | streptavidin beads, fluorescein-biotin binding, flow cytometry | inhibition, % at 10 µM | AID 1783 | shares compounds with RGS16-Gao | 1,700 tested, under 10 active;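 active means inhibition above 50%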;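 further: median green fluorescence of gated singlet beads compared with DMSO control wells; 0% = DMSO wells and 100% = complete loss of bead fluorescence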
RGS8-Gao confirm: confirmation of regulators of human RGS8-Galphao interaction | shares compounds with RGS16-Gao | bead-based flow cytometry RGS8-Galphao binding, fluorescence; actives lie on both sides | binding response (% of control), % at 10 µM | actives 3% (n = 1,700) | AID 1836; in the data active means binding response below about 72% or above about 130%; inactive means in between;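 further: Galphao activated as GDP AlF4 complex before binding bead RGS8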
RGS7-Gao single: RGS7-Galphao interaction regulation, single point confirmation; response (percent of control binding), % at 10 µM; shares compounds with RGS16-Gao; AID 1837; actives 7.8% (n = 1,700); bead-based flow cytometry RGS7-Galphao binding; actives lie on both sides; in the data active means response below about 75% or above about 130%; inactive means in between;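 further: fluorescent Galphao activated with GDP and aluminum fluoride binding bead-coupled RGS7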
RGS16-Gao single: confirmation of regulators of human RGS16-Galphao interaction; shares compounds with RGS16-Gao; bead-based flow cytometry, RGS16-Galphao binding; actives lie on both sides; response (% of control binding), % at 10 µM; actives 4% (n = 1,700); in the data active means response below about 74% or above about 130%; inactive means in between;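 further: Galphao activated as the GDP aluminium fluoride complex binding bead-coupled RGS16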
RGS4-Gao confirm: RGS4-Galphao interaction regulation, single point confirmation. shares compounds with RGS16-Gao. binding response (% of control), % at 10 µM. RGS4-Galphao binding, multiplexed bead flow cytometry; actives lie on both sides. AID 1840. actives 4% (n = 1,700); in the data active means binding response below about 74% or above about 130%; inactive means in between
RGS19-Gao conf: RGS19-Galphao interaction regulation, single point confirmation | response (percent of control binding), % at 10 µM | shares compounds with RGS16-Gao | bead-based flow cytometry RGS19-Galphao binding; actives lie on both sides | actives 5% (n = 1,700); in the data active means response below about 50% or above about 160%; inactive means in between;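 further: 100% = no compound control and 0% = blank background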
The depositor's hits bear a star; ? = inconclusive; · = no result given; [ ] = remark or other dose. Unless noted, how the calls were made is not given here.

SMILES	Avidin fluor	GSH bead fluor	RGS4-Gao reg	RGS16-Gao	RGS7-Gao reg	RGS8-Gao reg	RGS-Gao	Avidin counter	RGS8-Gao confirm	RGS7-Gao single	RGS16-Gao single	RGS4-Gao confirm	RGS19-Gao conf
COCCCn1c(=N)c(C(=O)NCC2CCCO2)cc2c(=O)n3ccccc3nc21 (stereo unspecified)	18	15	97	99	98	99	·	·	·	·	·	·	·
Cc1nn(C)c(C)c1CNC(=O)Nc1cccc(Cl)c1C	12	14	99	107	96	105	·	·	·	·	·	·	·
COc1cccc(-n2c(C)nc3cc(C(=O)O)ccc32)c1	54*	28	158*[activator]	·	160*[activator]	129	·	-1	103	110	107	106	108
Cc1cc(=O)oc2cc(Oc3ccc([N+](=O)[O-])cc3[N+](=O)[O-])ccc12	8	9	93	25*	91	75	93*	1	104	103	109	103	123
O=C(CSc1nc2ccc(Cl)cc2[nH]1)NCCc1ccccc1	14	5	100	99	100	101	·	·	·	·	·	·	·
O=C1NC(c2ccccc2)=C(c2ccccc2)C1=O	7	9	116	252	109	140*[activator]	116*	2	105	111	110	110	96
CCOC(=O)c1cccc(NC(=O)Cn2c(CC(=O)NC)nc3ccccc32)c1	18	10	172*[activator]	191*[activator]	116	122	·	-2	102	109	105	105	117
CCOC(=O)c1sc2nccc(OC)c2c1N=CN(C)C	9	20	97	93	97	95	·	·	·	·	·	·	·
CCOC(=O)C(=Cc1ccc(-n2ccnc2)cc1)C(=O)OCC	-2	10	4.6*	-2.5*	?	6.7*	·	-2	100	105	100	103	94
CC1(C)CC(=O)C=C(NNC(=O)c2ccccc2)C1	-2	21	4.6*	8.0*	9.9*	14*	·	-1	103	103	103	103	96
O=C(CNC(=O)/C(=C\c1ccc(F)cc1)NC(=O)c1ccccc1)OCc1ccccc1	199*	15	125	107	172*[activator]	103	125*	·	·	·	·	·	·
CC(C)n1c(NCCO)nc2ccccc21	7	13	49*	49	37*	57*	·	3	104	96	100	100	98
C=CCN(Cc1cn(C)nc1-c1cccc(Cl)c1)C1CCS(=O)(=O)C1 (stereo unspecified)	2	10	95	95	94	96	·	·	·	·	·	·	·
CCc1ccc(OCC(=O)Nc2ncn[nH]2)cc1	8	11	93	94	87	94	·	·	·	·	·	·	·
CC(=O)N1CCN(S(=O)(=O)c2cccc(C(=O)OCC(=O)NC(=O)c3cccn3C)c2)CC1	6	15	112	185*[activator]	108	125	112*	-2	93	81	91	88	83
Cc1cccc(-c2nnc3sc(-c4ccccc4)nn23)c1	·	41	·	·	·	·	·	2	95	90	93	95	87
